The results in this text go back to PubChem BioAssay.

The nature of experiment [1]: Her2 expression decrease, cell viability multiplex – SKBR3 breast tumor cells, AlphaScreen, ATP viability, primary screen (AID 461;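 active = Her2 level under about 52% in both replicate screens, with viability over 70% of control, limit read from the data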;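 for Her2 level: lower value means less Her2 protein in the cells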;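 for viability: percent of carrier control wells set as 100% viability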). The following applies: SKBR3 Her2 protein level, 18-24 h, measured here: SKBR3 viability, ATP luminescence, at 10 µM.
In experiment [2] the target is Receptor tyrosine-protein kinase erbB-2 (Homo sapiens) (UniProt P04626). Described as above. The following applies: 18-24 h, at 10 µM, stronger effect = lower value.
The nature of experiment [3]: reduced viability of SK-BR-3 breast cancer cells – cell-based, 24 h, human, pilot screen (AID 572;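 active = viability at or below 10% of carrier control in both of two separate runs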;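 note: compound exposure lasted between 18 and 24 h rather than exactly 24 h; 100% = carrier-treated control wells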). To be noted: SK-BR-3 viability, CellTiter-Glo luminescence, at 10 µM, stronger effect = lower value. On the technique in general: ATP-based viability assays read luminescence as a measure of living cells.
Experiment [4] can be described thus: HUVEC growth inhibition – cell-based, human, primary screen (AID 575;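 active = viability at or below 30% in both replicate assays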;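 note: 100% = median of untreated cell wells with 0.1% DMSO on each plate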). To be noted: HUVEC proliferation, CellTiter-Glo luminescence, 72 h; at 10 µM; stronger effect = lower value.
Experiment [5] in a line: H69AR cell proliferation blockers – human, duplicate replicates, primary screen (AID 580;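 active = viability at or under a set limit in both replicates, limit being median viability minus 3 SD, cut at about 48% in these data, passing the limit was not always enough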;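 note: 100% = mean luminescence of untreated wells and 0% = no signal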). The following applies: H69AR lung tumor cells viability, ATP luminescence, 72 h; at 10 µM; stronger effect = lower value.
Experiment [6] in a line: MRP1 drug-resistance reversers in H69AR cells – cell-based, doxorubicin co-treatment, pilot screen (AID 601;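 active = viability loss from added drug above about 55%, and viability with drug at most 40%, in both replicates, limit read from the data, passing the limit was not always enough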). To be noted: CellTiter-Glo, 72 h, at 10 µM; for differential viability (reversal): stronger effect = higher value.
The nature of experiment [7]: yeast transport mutant growth inhibition pilot in 384-well plates, post-Golgi transport modulator project (AID 636; in the data active = inhibition above about 31%). To be noted: absorbance 615 nm, about 18 h, stronger effect = higher value.
Experiment [8] is described as follows: growth suppression of yeast trafficking mutant, preliminary HTS, modulators of trafficking downstream of Golgi apparatus project, 1536-format plate, OD 615 nm (AID 637; in the data active = inhibition above about 30%). The following applies: yeast transport mutant growth, absorbance 615 nm, 18 h; stronger effect = higher value.
The nature of experiment [9]: S. cerevisiae growth inhibition in permissive medium (OD615), pilot counter-assay for S. cerevisiae lifespan shortening project, permissive growth control (AID 705;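 active = growth inhibition above 25% in both replicates, a cutoff set 3 SD above the mean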). To be noted: OD615, 24 h, at 10 µM, stronger effect = higher value.
A short description of experiment [10]: S. cerevisiae growth inhibition in restrictive medium, OD615, pilot screen, restrictive growth control, yeast lifespan reduction project (AID 706;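 active = growth inhibition above a set limit, 3 SD over mean compound inhibition, in both replicates, cut at about 43% in these data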;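 note: modified DeaD lifespan yeast strain shifted to restrictive glucose medium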). The following applies: OD615, 48 h, at 10 µM, stronger effect = higher value.
Experiment [11] in a line: doxorubicin toxicity protection in MRP-1 cells – H69AR cells, CellTiter-Glo, duplicate, MRP-1 activator project, pilot screen (AID 807;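 active = viability increase at or above a cutoff of the median across tested compounds plus 3 SD, cut at about 8.5% in these data, passing the limit was not always enough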;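 note: compound pretreatment 18-22 h then 72 h combined with doxorubicin; 0% = doxorubicin alone and 100% = vehicle without doxorubicin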). The following applies: H69AR viability with doxorubicin, CellTiter-Glo luminescence; at 10 µM; stronger effect = higher value.
Experiment [12] is described as follows: viability of HCT116 without oncogenic beta-catenin – human colon tumor cells, pilot screen (AID 823;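 active = cell viability at or below a set limit in both duplicate runs, the limit being the all-compound median minus 4 SD, cut at about 23% in these data, passing the limit was not always enough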;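 note: 0% = wells killed by 20 µM Hyamine and 100% = untreated DMSO cell wells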). The following applies: HCT116 beta-catenin knockout viability, CellTiter-Glo, 60 h; at 10 µM; stronger effect = lower value.
Experiment [13] is described as follows: viability of PTEN-null HCT116 cells – cell-based, HCT116 clonal line, CellTiter-Glo, pilot screen (AID 824;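 active = viability at or below 27.92% in each of two runs, the all-compound median minus 4 SD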;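 note: 0% = 20 µM Hyamine control and 100% = vehicle cell control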). The following applies: HCT116 PTEN-deleted viability, 60 h, at 10 µM, stronger effect = lower value.
Experiment [14] can be described thus: RAM pathway blockade in budding yeast – dse1pr::URA3 reporter, 5-FOA selection, pilot screen (AID 869).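 Note: 0% = DMSO wells with no growth and 100% = 10 µM 1-NA-PP1 with full growth; RAM network block rescues cells from 5-FOA so hits raise OD615 growth.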 The following applies: S. cerevisiae dse1pr::URA3 5-FOA growth, OD615, 2 d; at 10 µM; stronger effect = higher value; strain carries analog-sensitive mutant Cbk1 kinase.
Experiment [15] is described as follows: RAM signaling pathway blockade in yeast – S. cerevisiae, Pdr1DBD-CYC8 efflux-inhibited sensitized strain, primary screen (AID 1298;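 active = RAM network inhibition above 8.4% in each of two replicates, 3 SD over the compound average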;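 note: 0% = DMSO untreated cells without growth and 100% = 10 µM 1-NA-PP1 full growth; higher means more yeast growth rescued from 5-FOA killing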). To be noted: S. cerevisiae cbk1-as DSE1-URA3 strain, 5-FOA growth OD615, 2 d; at 50 µM; stronger effect = higher value.
[16] abbreviates: H69AR cells + 2 uM doxorubicin, measured here: viability with 2 uM doxorubicin, stronger effect = lower value.
The mark [17] stands for this setting: H69AR cells, compound alone cytotoxicity.

Inconclusive results are not listed. Activity calls are given as the source filed them.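 Rule for the calls, unless noted: active = inhibition over a set limit, the all-compound mean plus 3 SD, in both replicate runs; inconclusive = over that limit in just one replicate run; inactive = at or under that limit in both runs.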

Receptor tyrosine-protein kinase erbB-2 (Homo sapiens), sequence (P04626 whole entry, looked up): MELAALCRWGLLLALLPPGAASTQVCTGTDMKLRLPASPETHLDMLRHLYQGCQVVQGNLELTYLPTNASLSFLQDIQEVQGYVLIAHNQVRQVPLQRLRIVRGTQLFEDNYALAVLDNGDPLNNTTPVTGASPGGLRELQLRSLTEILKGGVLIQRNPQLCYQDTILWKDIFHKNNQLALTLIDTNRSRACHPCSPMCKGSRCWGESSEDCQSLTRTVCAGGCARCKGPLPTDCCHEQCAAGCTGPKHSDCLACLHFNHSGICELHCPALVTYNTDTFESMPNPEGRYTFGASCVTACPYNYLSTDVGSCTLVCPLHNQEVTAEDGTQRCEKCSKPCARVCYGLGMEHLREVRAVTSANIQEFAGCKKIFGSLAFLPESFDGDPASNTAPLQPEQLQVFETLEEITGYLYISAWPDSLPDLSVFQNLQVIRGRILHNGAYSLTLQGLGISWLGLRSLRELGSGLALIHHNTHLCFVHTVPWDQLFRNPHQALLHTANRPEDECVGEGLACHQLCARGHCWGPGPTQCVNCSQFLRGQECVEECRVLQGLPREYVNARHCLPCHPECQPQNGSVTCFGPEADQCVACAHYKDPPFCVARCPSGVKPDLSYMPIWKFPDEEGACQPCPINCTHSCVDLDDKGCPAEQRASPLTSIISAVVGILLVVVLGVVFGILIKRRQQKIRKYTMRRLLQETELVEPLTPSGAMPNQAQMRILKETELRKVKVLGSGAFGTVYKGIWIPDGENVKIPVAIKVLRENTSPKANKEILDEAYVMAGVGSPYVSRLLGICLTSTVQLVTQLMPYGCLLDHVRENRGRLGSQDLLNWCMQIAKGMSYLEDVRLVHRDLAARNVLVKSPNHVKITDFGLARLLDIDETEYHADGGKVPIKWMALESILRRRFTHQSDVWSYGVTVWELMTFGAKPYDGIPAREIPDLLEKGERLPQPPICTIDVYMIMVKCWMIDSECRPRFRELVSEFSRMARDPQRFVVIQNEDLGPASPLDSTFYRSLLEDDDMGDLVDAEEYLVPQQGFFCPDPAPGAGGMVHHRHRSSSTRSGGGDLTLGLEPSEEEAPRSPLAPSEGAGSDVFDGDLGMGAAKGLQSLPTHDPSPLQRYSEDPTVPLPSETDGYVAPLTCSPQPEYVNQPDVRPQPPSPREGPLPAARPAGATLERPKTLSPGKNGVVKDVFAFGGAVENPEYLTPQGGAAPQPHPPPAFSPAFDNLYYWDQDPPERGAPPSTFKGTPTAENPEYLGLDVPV

As for `O=P(O)(CCc1ccccc1)CN1CCCCC1`, the viability in [1] was 106%; in experiment [3] it was 106% (inactive); in experiment [4] it was 102% (inactive); in [5], 95.5% (inactive); in experiment [6] (setting [16]), 92%; in experiment [6] (setting [17]), 95.5%. The viability in [12] is 102% (inactive); in experiment [13], 98.8% (inactive). Moreover, in [2], the Her2 level is 106% (inactive). The differential viability (reversal) in experiment [6] (H69AR cells + 2 uM doxorubicin) was 3.43% (inactive). Also, the inhibition in [7] is 7.97% (inactive); in [8], -1.97% (inactive); in [14], 2% (inactive). In addition, the growth inhibition in [9] was -2.51% (inactive); in experiment [10], -11.9% (inactive). The viability increase in [11] was -0.92% (inactive). In [15], the RAM network inhibition was 1.24% (inactive).

`CC1CCc2nn(CC(=O)Nc3ccc(F)cc3F)cc2C1` (stereo not given): the viability is 108% in experiment [1]; 108% (inactive) in experiment [3]; 100% (inactive) in experiment [4]; 104% (inactive) in experiment [5]; 89.5% in experiment [6] (setting [16]); 104% in experiment [6] (setting [17]). Besides, the results for the viability in experiment [12] and in experiment [13] were 97.8% (inactive) and 98.3% (inactive), respectively. In experiment [2], the Her2 level was 97.5% (inactive). In addition, the differential viability (reversal) in [6] (H69AR cells + 2 uM doxorubicin) is 14.7% (inactive). For the same compound, the figures for the inhibition in experiment [7], in experiment [8] and in experiment [14] were -0.93% (inactive), -6.72% (inactive) and 2.21% (inactive), respectively. For the same compound, the figures for the growth inhibition in experiment [9] and in experiment [10] were -2.97% (inactive) and -12.2% (inactive), respectively. The viability increase in experiment [11] is 1.3% (inactive). Moreover, in experiment [15], the RAM network inhibition is -0.77% (inactive).

In the case of `Cc1ccc(-n2ncc3c(=O)[nH]c(SC(C)C)nc32)cc1`, the viability is 93% in experiment [1]; 93% (inactive) in experiment [3]; 84.9% (inactive) in experiment [4]; 80.1% (inactive) in experiment [5]; 68.7% in experiment [6] (setting [16]); 80.1% in experiment [6] (setting [17]). Also, the viability in [12] is 98.4% (inactive); in experiment [13] it was 87.4% (inactive). The Her2 level in experiment [2] is 104% (inactive). The differential viability (reversal) in experiment [6] (H69AR cells + 2 uM doxorubicin) was 11.3% (inactive). The inhibition was -4.4% (inactive) in experiment [7], -6% (inactive) in experiment [8] and 3.35% (inactive) in [14]. The results for the growth inhibition in [9] and in [10] were -3.77% (inactive) and -5.77% (inactive), respectively. Also, the viability increase in experiment [11] was -3.9% (inactive). Besides, the RAM network inhibition in experiment [15] was 4.11% (inactive).

On to `CCN(CC)C(=O)Oc1ccccc1NC(C)=O`, for which the viability is 102% in experiment [1]; 102% (inactive) in experiment [3]; 107% (inactive) in [4]; 90.5% (inactive) in experiment [5]; 90.7% in experiment [6] (setting [16]); 90.5% in experiment [6] (setting [17]). For the same compound, the viability in experiment [12] was 92.2% (inactive); in experiment [13], 96.1% (inactive). In addition, the Her2 level in experiment [2] is 92% (inactive). In experiment [6] (H69AR cells + 2 uM doxorubicin), the differential viability (reversal) is -0.19% (inactive). Besides, the inhibition is -5.14% (inactive) in experiment [7], -3% (inactive) in [8] and 0.84% (inactive) in [14]. For the same compound, the growth inhibition in [9] was 1.79% (inactive); in [10] it was -2.54% (inactive). For the same compound, in experiment [11], the viability increase was -0.54% (inactive). In experiment [15], the RAM network inhibition is -0.6% (inactive).

Consider `CC1CCC(NC(=O)C2(C)CCC(=O)N2Cc2cccnc2)CC1` (stereo not given), for which the viability is 97% in [1]; 97% (inactive) in [3]; 102% (inactive) in experiment [4]; 78.6% (inactive) in [5]; 87.5% in [6] (setting [16]); 78.6% in experiment [6] (setting [17]). The results for the viability in experiment [12] and in experiment [13] were 107% (inactive) and 98.3% (inactive), respectively. For the same compound, the Her2 level in experiment [2] is 114% (inactive). Besides, the differential viability (reversal) in [6] (H69AR cells + 2 uM doxorubicin) was -8.95% (inactive). In addition, the inhibition was 2.18% (inactive) in [7], -5.17% (inactive) in experiment [8] and 0.41% (inactive) in experiment [14]. In addition, the results for the growth inhibition in [9] and in experiment [10] were -12.3% (inactive) and -10.1% (inactive), respectively. Further, the viability increase in [11] was 1.23% (inactive). Besides, the RAM network inhibition in [15] is 1.87% (inactive).

In general, viability refers to a read-out of living cells in per cent, often relative to untreated cells. By inhibition is commonly meant the drop in the measured response relative to a control, in per cent.
